In all, about 330,000 compounds went through this assay and about 4,100 (1.2%) were called active. Another 2% or so got no clear call; they are omitted. Shown is part of a subset that was picked to be rich in actives. Unmarked numbers belong to inactive results. The calls were made as follows: active = max response of -50% or lower; inconclusive = between -30% and -50%; inactive = -30% or higher.
% is scaled to controls: 0 for no effect and ±100 for the full control effect.

For the experiment, the target named is Phosphatidylinositol 5-phosphate 4-kinase type-2 alpha (Homo sapiens) (UniProt P48426). Briefly: qHTS for Inhibitors of phosphatidylinositol 5-phosphate 4-kinase (PI5P4K). Also: value at the top dose of about 77 µM. The following applies: PI5P4Kalpha enzyme, ADP-Glo luminescence, 60 min; hits give low values. An excerpt: In addition to finding PI5P, we discovered the type II phosphatidylinositol 5-phosphate 4-kinase (PI5P4K) family (alpha, beta, gamma isoforms) that catalyze the conversion of PI5P to PI(4,5)P2. Alternatively, PI(4,5)P2 can also be synthesized through phosphatidylinositol-4-phosphate (PI4P) by the type I phosphatidylinositol 4-phosphate 5-kinases (PI4P5K). These PI5P4K enzymes therefore represent one way by which cells can regulate endogenous PI5P levels and play important roles in insulin signaling and in stress responses.
Chain of Phosphatidylinositol 5-phosphate 4-kinase type-2 alpha (Homo sapiens) (P48426 whole entry, looked up, canonical isoform): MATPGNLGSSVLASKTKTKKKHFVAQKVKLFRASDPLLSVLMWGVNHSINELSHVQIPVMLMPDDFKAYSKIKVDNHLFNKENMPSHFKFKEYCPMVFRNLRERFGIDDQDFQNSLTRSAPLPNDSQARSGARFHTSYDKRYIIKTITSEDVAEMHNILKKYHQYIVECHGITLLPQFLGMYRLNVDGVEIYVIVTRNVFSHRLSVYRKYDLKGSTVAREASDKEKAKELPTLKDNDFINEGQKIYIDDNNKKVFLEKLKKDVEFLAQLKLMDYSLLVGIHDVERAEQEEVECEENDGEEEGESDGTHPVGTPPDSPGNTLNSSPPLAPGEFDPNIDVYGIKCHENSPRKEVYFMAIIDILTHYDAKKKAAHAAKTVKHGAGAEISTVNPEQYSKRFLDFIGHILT
This proposal aims to identify and optimize specific modulators of human PI5P4K, phosphatidylinositol-5-phosphate 4-kinase (Type II PIPK), a family of kinases that regulate AKT signaling and tumor cell growth. In this project we aim to identify inhibitors of human PI5P4K using a quantitative high-throughput screening approach against the MLSMR containing ~400,000 small molecules.
NIH Chemical Genomics Center [NCGC]
NIH Molecular Libraries Probe Centers Network [MLPCN]
Assay Submitter (PI): Atsuo Sasaki, Beth Israel Deaconess Medical Center
2 microL of PI5P4Kalpha/substrate buffer (columns 1-2, 5-48) are dispensed into Greiner white solid bottom 1536-well assay plates; column 3 receives only PI5P4Kalpha buffer as 0x substrate controls; column 4 receives only substrate buffer as 0x PI5P4Kalpha controls. Final assay buffer consists of 0.038 M HEPES pH 7.4, 0.28 mM EGTA, 0.1% CHAPS, and 5% DMSO (final concentration). Compounds are then transferred via Kalypsys pin tool equipped with 1536-pin array (10 nL slotted pins, V&P Scientific, San Diego, CA). Following addition of compound, 1 microL of ATP (5 microM final concentration, all columns) is added to initiate the reaction. ATP is diluted in an assay buffer consisting of 0.02 M HEPES pH 7.4, 60 mM MgCl2, 15 microM ATP, and 0.1% CHAPS. The plates are then incubated at room temperature for 60 minutes. ADP-Glo reagent 1 is added (2 microL) and plates incubated for 45 minutes, before ADP-Glo reagent 2 (4 microL) is added and plates incubated for 30 minutes. They are then transferred to a ViewLux high-throughput CCD imager (PerkinElmer) wherein single end-point measurements of luminescence are acquired using a clear filter.
Regarding `O=c1[nH]c(=O)n(Cc2ccccc2)c(O)c1/C=N/Nc1c(F)c(F)c(F)c(F)c1F`, the max response was 4.31%.

Turning to `O=C(CN1CCCC1=O)NCCc1ccccc1`, the max response is 1.78%.

Regarding `CCC(=O)c1ccc(OCC(=O)N2CCN(CC(=O)Nc3ccc(C)cc3)CC2)cc1`, the max response is 1.24%.

Turning to `CCC(=NCCc1ccccc1)c1c(O)n(C2CCCCC2)c(=O)[nH]c1=O`, the max response is -4.68%.

Turning to `CCOC(=O)c1cccc(C2=C(CNC(=O)c3ccncc3)[C@H]3CC[C@@H](C2)N3Cc2ccccc2)c1`, the max response is -3.84%.

Turning to `CCCCC(=O)N/N=C/c1c(O)n(-c2ccccc2)c(=O)[nH]c1=O`, the max response was -1.14%.

As for `CCn1cc(CN2CCCC(C(=O)c3cccc(C(F)(F)F)c3)C2)cn1` (stereo not given), the max response was 5.27%.

Consider `COc1ccc(-n2nnnc2C(c2cccc3ccccc23)N2CCC(n3c(=O)[nH]c4ccccc43)CC2)cc1` (stereo not given), for which the max response is 0.885%.

`c1cc2c(c(NC3=NCCCS3)c1)CCCC2`: the max response was -10.3%.

Regarding `COc1cc(C(=O)N2Cc3ccc(Br)cc3-n3nncc3C2)cc(OC)c1OC`, the max response is -0.882%.

Take `C=CCN(CC=C)C(=O)Nc1ccc(OCC)cc1`: the max response is -4.12%.

Regarding `COc1cccc(C(c2nnnn2-c2ccc3c(c2)OCCO3)N2CCC3(CC2)C(=O)NCN3c2ccccc2)c1OC` (stereo not given), the max response was -0.4%.

For the compound `O=C1NC(=O)N(c2ccccc2)C(=O)/C1=C/c1ccc([N+](=O)[O-])s1`, the max response was -72.2% (active).

On to `COc1ccc(NC(=O)N2Cc3ccccc3-n3nncc3C2)cc1`, for which the max response was -4.3%.

Consider `O=c1c2ccccc2nc(CBr)n1-c1ccc(Cl)cc1`, for which the max response is -9.65%.

With `CC(=CCOc1ccc2ccc(=O)oc2c1)C1=CC(=O)C(C)(C)O1`, the max response was 4.71%.

Take `O=C1NC(=O)N(Cc2ccco2)C(=O)/C1=C\c1ccc(-c2ccc(F)cc2)o1`: the max response is -73.5% (active).

With `O=C1NC(=O)N(Cc2ccco2)C(=O)/C1=C\c1cccn1CCOc1ccccc1`, the max response is -24.2%.

As for `COc1ccc2c(c1)NP(=S)(c1ccccc1)N2` (stereo not given), the max response is -27.5%.

Take `CC(=O)NCC1=C(c2ccc3ccccc3c2)C[C@@H]2CC[C@H]1N2Cc1ccco1`: the max response is -10.1%.

As to `O=c1[nH]c2ccccc2n1C1CCN(C(c2ccnc3ccccc23)c2nnnn2Cc2ccccc2)CC1` (stereo not given), the max response is -3.14%.

With `C=CCN1C(=O)NC(=O)/C(=C/c2ccc(OCC(=O)Nc3ccc(C)cc3)cc2)C1=O`, the max response was -72.6% (active).

Turning to `Cc1c(C(=O)O)cccc1-n1c(C)cc(/C=C2\C(=O)NC(=O)N(c3ccc4c(c3)OCO4)C2=O)c1C`, the max response is -18.8%.

For `O=C1NC(=O)N(CCc2ccc(F)cc2)C(=O)/C1=C/C=C/c1ccccc1`, the max response is -26.8%.

For the compound `CCC(=NCCCO)c1c(O)n(-c2ccc(OC)cc2)c(=O)[nH]c1=O`, the max response is 0.144%.

Consider `O=C1NCN(c2ccccc2)C12CCN(C(c1cccs1)c1nnnn1C1CCCCC1)CC2` (stereo not given), for which the max response was -2.62%.

Consider `COC(=O)C1=C(c2ccc(OCc3ccccc3)cc2)C[C@@H]2CC[C@H]1N2C(=O)NCc1ccc(Cl)cc1`, for which the max response is 5.92%.

In the case of `O=C(O)CCn1cc(C=C2C(=O)NC(=S)NC2=O)c(-c2cccc(Br)c2)n1`, the max response is -58.5% (active).

In the case of `O=C(NCC1=C(c2ccc3ccccc3c2)C[C@@H]2CC[C@H]1N2Cc1ccco1)c1cccs1`, the max response was -1.39%.

Turning to `CCOC(=O)[C@]12Cc3cc(OC)ccc3[C@H]1N(C(C)C)C(=O)c1ccccc12`, the max response is 1.48%.

For the compound `O=C1NC(=O)C(C/C=C/c2ccccc2)C(=O)N1`, the max response is -78.1% (active).

On to `COc1ccc(N2C(=O)/C(=C/c3ccco3)C(=O)NC2=S)cc1`, for which the max response is -103% (active).

For the compound `O=C1CC(=O)N(Cc2ccccc2)C(=O)N1CCCCCCN1C(=O)CC(=O)N(Cc2ccccc2)C1=O`, the max response is -68.4% (active).

Regarding `O=C1NC(=O)C(Cc2ccccc2)C(=O)N1`, the max response is -28.7%.

`Cc1cccc(N2C(=O)NC(=O)/C(=C\c3cnn(-c4ccccc4)c3)C2=O)c1`: the max response is -69.1% (active).

On to `CSCCC(c1nnnn1C(C)(C)C)N1CCC(n2c(=O)[nH]c3ccccc32)CC1` (stereo not given), for which the max response was 8.06%.

With `CCOC(=O)[C@]12Cc3ccccc3[C@H]1N(C1CCCCC1)C(=O)c1cc(OC)ccc12`, the max response was -1.4%.

As to `COC(=O)C1=C(c2ccc(OCc3ccccc3)cc2)C[C@@H]2CC[C@H]1N2C(=O)NCc1cccc(F)c1`, the max response was 0.749%.

Consider `O=P(OC1=CCCCC1)(c1ccccc1)c1ccccc1`, for which the max response was 1.07%.

Turning to `S=C(NCCc1ccccc1)N1Cc2cc(N3CCOCC3)ccc2-n2nncc2C1`, the max response is -1.37%.

Consider `O=c1c2ccccc2[nH]c(=S)n1-c1cccc(Cl)c1`, for which the max response was -8.39%.

As for `CC/C(=N\NC(=O)c1ccccc1O)c1c(O)n(Cc2ccccc2)c(=O)[nH]c1=O`, the max response was -90.3% (active).

With `COc1cccc(N2C(=O)NC(=O)/C(=C\c3cn(C)c4ccccc34)C2=O)c1`, the max response is 5.95%.

As to `O=c1[nH]c2ccccc2n1C1CCN(C(c2ccccc2)c2nnnn2Cc2ccccc2)CC1` (stereo not given), the max response was -4.66%.

`COC(=O)C[C@H]1CC[C@H]2NC[C@@H](O)COC[C@@H]2O1`: the max response was -5.22%.

On to `c1ccc(N2Cc3ccccc3-n3nncc3C2)nc1`, for which the max response is -2.17%.

Turning to `O=C(NC1CCCCC1)N1Cc2cc(N3CCCCC3)ccc2-n2nncc2C1`, the max response is -0.829%.

Take `CCOC(=O)CNC(=O)N1Cc2cc(N3CCCCC3)ccc2-n2nncc2C1`: the max response was 7.51%.

For `COc1cccc(N2C(=O)NC(=O)/C(=C\c3ccc([N+](=O)[O-])s3)C2=O)c1`, the max response is -64.2% (active).

On to `O=C(N/N=C/c1c(O)n(Cc2ccccc2)c(=O)[nH]c1=O)c1ccccc1`, for which the max response was -53.6% (active).

With `COc1ccc(C2C=C(C)Oc3c2c(=O)oc2ccccc32)cc1OC` (stereo not given), the max response was 1.36%.

With `COC(=O)CN(CCCl)P1(=O)OCCCN1CCCl` (stereo not given), the max response was -2.26%.

With `CC(C)CN1Cc2cc(N3CCCCC3)ccc2-n2nncc2C1`, the max response was -0.0123%.

Turning to `Cc1ccccc1N1C(=O)NC(=O)/C(=C\c2cc(C)n(C)c2C)C1=O`, the max response was 0.241%.

In the case of `Cc1ncoc1C(=O)NCC1=C(c2cccc3ccccc23)C[C@@H]2CC[C@H]1N2Cc1ccco1`, the max response is 7.08%.

The record behind these values is PubChem BioAssay AID652105 (National Center for Advancing Translational Sciences (NCATS), 2013).
